Compound activity deposited in PubChem BioAssay by several laboratories.
Shown are actives, neighbours in structure and some others; about 3.5% of the full set was active somewhere.
BJeLR viability = MLPCN primary cell-based screen for lethality selective to Ras in HRASV12 cells. inhibition, % (test concentration not listed). AID 1554, 2009. hit rate 0.17% among 300,000. BJeLR (HRASV12) viability, CellTiter-Glo ATP luminescence, 48 h; in the data active = inhibition above about 50%; inconclusive = no clear call, values can overlap the other calls
BoNT-F LC inh = BoNT/F light chain protease inhibitors, primary screen, biochemical, flow cytometry, MLPCN library; Botulinum neurotoxin type F light chain protease (Clostridium botulinum); Multiplex microsphere protease cleavage assay; inhibition, % at 10 µM; hit rate 0.22% among 360,000; in the data active = inhibition above about 35%, passing the limit was not always enough; inconclusive = no clear call, values can overlap the other calls; also: plate controls were buffer without enzyme for full effect and enzyme alone for no effect
Anthrax LF prot = Bacillus anthracis LF protease inhibitors, primary screen, biochemical, multiplex microsphere, MLPCN library. Lethal factor (Bacillus anthracis), P15917. multiplex microsphere protease cleavage assay. inhibition, % at 10 µM. hit rate 0.12% among 360,000; also: plate controls were buffer without enzyme for full effect and enzyme alone for no effect
BoNT-A LC inh2 = BoNT/A light chain protease inhibitors, primary screen, biochemical, flow cytometry, MLPCN library. Botulinum neurotoxin type A light chain protease (Clostridium botulinum A str. ATCC 3502). multiplex microsphere protease substrate cleavage. inhibition, % at 10 µM. hit rate 0.17% among 360,000. AID 588499, 2011; also: plate controls were buffer without enzyme for full effect and enzyme alone for no effect
Bead autofluor = counter-screen for toxin protease inhibitors: compound fluorescence; compound autofluorescence counterscreen, microsphere flow cytometry; active compounds read high; fluorescence intensity (test concentration not listed); hit rate 3.1% among 360,000; in the data active = fluorescence intensity above about 16000; inconclusive = no clear call, values can overlap the other calls
The depositor's hits bear a star; ? = inconclusive; / = no result given. Rule as the data show it, unless noted: active = inhibition above about 30%; inconclusive = no clear call, values can overlap the other calls; inactive = below that.

SMILES	BJeLR viability	BoNT-F LC inh	Anthrax LF prot	BoNT-A LC inh2	Bead autofluor
CCC(C)NC(=O)C1CC(c2ccc(OC)cc2)=NO1 (stereo unspecified)	-13	7	-8	6	20670*
Cn1c(SCc2ccc(Br)cc2)nnc1-c1ccncc1	2	-10	-7	0	7231
COC(=O)[C@H](CC(C)C)NC(=O)NCCC1=CCCCC1	-14	7	-6	0	5329
CC(=O)N(C)c1ccc(NC(=O)c2ccccc2C(=O)O)cc1	4	3	-1	?	21123*
CC1(C)CC(=O)C=C(c2ccc(COC(=O)Cc3ccccc3)cc2)C1=O	/	-6	-4	1	3668
O=C(O)c1cccc(NS(=O)(=O)c2cccc3nsnc23)c1	-9	10	-11	7	19434*
CC1(C(=O)Nc2cccc3ccccc23)CCN1C(=O)Cc1ccc(Cl)cc1Cl (stereo unspecified)	/	-14	-10	-1	3053
C(=N\n1cnnc1)/c1cccn1-c1ccccc1	2	-4	-2	-2	16775*
CCN(CC)c1ccc(/C=N/Nc2nc(C)cc(=O)[nH]2)c(O)c1	67*	-4	-3	0	2063
COc1cccc(N2CCN(c3ncccn3)CC2)c1	-6	-15	4	0	9764
Cc1cc(NC(=O)CSc2nnc(-c3cccnc3)n2C)no1	-2	6	0	?	21792*
OC(c1ccc(F)c(F)c1)c1ncc(-c2ccc(F)cc2)[nH]1 (stereo unspecified)	/	-4	-9	0	3647
CC1=C(C(=O)Nc2ccccc2)C(c2cccnc2)n2nc(-c3cccnc3)nc2N1 (stereo unspecified)	7	2	-2	-1	22749*
C=CCNC(=O)c1cc(-c2cccnc2)nc2ccccc12	0	-20	10	-2	3922
O=C(O)C=C1CCN(c2ncc(C(F)(F)F)cc2Cl)CC1	1	2	-9	-1	6834
Nc1ncnc2c1ncn2[C@@H]1O[C@H](CNC(=O)[C@@H](N)Cc2ccc(C(=O)c3ccccc3)cc2)[C@@H](O)[C@H]1O	/	-7	-1	0	5469
COC(=O)C[C@H]1C[C@H]2c3cc(NC(=O)C4CCC4)ccc3O[C@H]2[C@H](CO)O1	/	7	-2	0	3481
O=C(O)CC1NC(=S)N(c2ccccc2)C1=O (stereo unspecified)	-2	2	-1	1	8217
CCC(c1nnnn1-c1ccc2c(c1)OCCO2)N1CCN(C)CC1 (stereo unspecified)	/	4	-6	0	5672
Cc1cc2oc(=O)cc(-c3ccccc3)c2c(C)c1-c1ccc(C#N)cc1	/	-4	-2	0	4042
Cc1c(Cl)cccc1Nc1nc(N)nc(CSc2ncccn2)n1	-9	-1	-2	0	20532*
CCc1noc(C)c1C(=O)NCCc1ccc(OC)c(OC)c1	3	1	-2	?	24111*
Nc1nc(CCl)nc(Nc2ccc3ccccc3c2)n1	114*	?	0	3	3669
COc1ccc(C(=O)COC(=O)CCN=C2NS(=O)(=O)c3ccccc32)cc1OC	-9	0	-2	0	20801*
CCCCOC(=O)c1ccc(NC(=O)CSC2=Nc3ccccc3C3CC=NN23)cc1 (stereo unspecified)	-3	-4	-2	-1	22279*
SMILES	BJeLR viability	BoNT-F LC inh	Anthrax LF prot	BoNT-A LC inh2	Bead autofluor
Cc1ccc(SCC(=O)NCCN2C(=O)CSC2=O)cc1C	-2	1	-1	0	23097*
CC(C)(C)SC(=O)C[C@@H]1NS(=O)(=O)OC2CCCCC21 (stereo partly specified)	2	-5	-5	0	2908
O=C(NC1CCC1)C1CCC(=O)N(Cc2ccc(Cl)cc2)C1 (stereo unspecified)	/	0	0	0	3593
COc1ccccc1NC(=O)CSc1nc2n[nH]c(C)c2c(=N)n1-c1ccccc1Cl	0	-4	-1	-1	22575*
COC(=O)[C@]12CCCCC=C1N(Cc1ccco1)C(=O)[C@H](CC(=O)NCc1ccccc1)C2	/	-13	0	-2	6021
COc1cc(OC)c(C2C(C(=O)Nc3ccccc3)=C(C)Nc3ncnn32)cc1OC (stereo unspecified)	-4	1	0	0	16373*
CCOc1ccc(-c2c[n+](=O)c3c(n2[O-])CCCC3)c(OCC)c1	-1	-6	0	-1	19889*
CCOC(=O)C1=C(Cc2ccc(F)cc2)C(=O)c2ccccc2C1=O	-12	-14	-14	5	23756*
O=C(Nc1c[nH]c(=O)[nH]c1=O)c1ccc2c(c1)C(=O)N(c1cccc([N+](=O)[O-])c1)C2=O	6	4	-4	0	5147
CC(C)c1ccc(CN(C(=O)C2COc3ccccc3O2)C2CCS(=O)(=O)C2)cc1 (stereo unspecified)	-6	-5	-5	-1	16571*
